Assay outcomes as filed in PubChem BioAssay.
Vaccinia inh: Vaccinia orthopox stage-specific inhibition; Vaccinia-infected cells, mCherry/Venus stage reporter fluorescence; hits give low values; activity change (mCherry), % (no concentration beside the values); 89,000 compounds, 0.01% hits; in the data active = activity change below about -37%, passing the limit was not always enough; tested in A549 cells
Large screens that a line does not name were inactive. This is one part of a sample in which hits are shown more often than they occur.

COc1ccc2c3c(n(C)c2c1)[C@H](CO)N(C(=O)C1CCCCC1)CC31CN(C(=O)Nc2cccc(F)c2)C1	none
C[C@@H]1CN([C@H](C)CO)C(=O)c2cc(NC(=O)CCCCCC(=O)Nc3ccccc3N)ccc2O[C@H]1CN(C)S(=O)(=O)c1cn(C)cn1	none
CN(C)C(=O)c1ccc(-c2cccc(-c3nc(C(=O)NC4CCCCC4)cc4c3[C@@H](CCO)N([S@](=O)C(C)(C)C)C4)c2)cc1	Vaccinia inh -51
COCC(=O)N(C)C[C@@H]1Oc2ncc(C#C[C@@H](C)O)cc2C(=O)N([C@@H](C)CO)C[C@@H]1C	none
CCCNC(=O)Nc1ccc2c(c1)OC[C@@H](C)N(Cc1ccncc1)C[C@@H](C)[C@@H](OC)CN(C)C2=O	none
Cc1ccccc1-c1ccc([C@H]2[C@H](CO)N3C(=O)CN(C(=O)NC4CCCC4)C[C@@H]23)cc1	none
[N-]=[N+]=NCCCNC(=O)Nc1ccccc1	none
C[C@@H](NC(=O)C[C@@H]1CC[C@@H](NS(=O)(=O)c2cccc(F)c2)[C@@H](CO)O1)c1ccccc1	none
COc1ccc2c3c(n(C)c2c1)[C@@H](CO)N(Cc1ccncc1)CC31CCN(C(=O)C2CCCCC2)CC1	none
COc1ccc(NC(=O)Nc2cccc3c2O[C@@H](CN(C)S(C)(=O)=O)[C@@H](C)CN([C@@H](C)CO)C3=O)cc1	none
O=C1O[C@H](c2ccccc2)[C@H](c2ccccc2)N2[C@H]1[C@@H](C(=O)Nc1nc3ccccc3s1)[C@]1(C(=O)Nc3ccc(C#CCCO)cc31)[C@H]2c1ccc(OCCO)cc1	none
CO[C@H]1CN(C)C(=O)c2ccc(NC(=O)c3cc(C)on3)cc2OC[C@H](C)N(C)C[C@@H]1C	none
C[C@@H]1CN([C@@H](C)CO)C(=O)c2cc(NC(=O)Cc3ccccc3)ccc2O[C@@H](C)CCCCO[C@@H]1CN(C)C(=O)c1ccncc1	none
C[C@@H]1CN([C@@H](C)CO)C(=O)c2cc(NS(C)(=O)=O)ccc2O[C@@H](C)CCCCO[C@H]1CN(C)C	none
COc1ccc2c3c([nH]c2c1)[C@@H](CO)N(C(=O)C1CCCC1)CC31CN(S(C)(=O)=O)C1	none
COc1ccccc1-c1cccc(-c2nc(C(=O)N3CCN(C)CC3)cc3c2[C@@H](CCO)N([S@](=O)C(C)(C)C)C3)c1	none
O=C(c1ccccc1F)N1CC(=O)N2[C@H](C1)[C@@H](c1ccc(-c3ccccc3)cc1)[C@@H]2CO	none
COCC#Cc1ccc(CC[C@H]2O[C@H]3CC[C@H](CO)O[C@H]3C[C@@H]2n2cc(C3CC3)nn2)cc1	none
C[C@H](CO)N1C[C@H](C)[C@H](CN(C)S(=O)(=O)c2ccc(F)cc2)Oc2cc(C#Cc3ccncc3)ccc2S1(=O)=O	none
C[C@@H]1CN([C@@H](C)CO)C(=O)Cc2cc(NC(=O)Nc3ccccc3)ccc2O[C@H]1CN(C)Cc1ccc(C(=O)O)cc1	none
O=C(C[C@H]1CC[C@H]2[C@@H](COC[C@@H](O)CN2C(=O)c2ccccc2F)O1)NCc1ccc(-c2ccccc2)cc1	none
CN1C(=O)c2cc(NS(C)(=O)=O)ccc2OC[C@H]2O[C@@H](CC(=O)NC3CCCCC3)CC[C@H]21	none
COc1ccc2c3c([nH]c2c1)[C@H](CO)N(C(=O)Nc1c(C)noc1C)CC31CN(CC2CC2)C1	none
Cc1noc(C)c1S(=O)(=O)Nc1ccc2c(c1)C(=O)N([C@@H](C)CO)C[C@@H](C)[C@H](CN(C)S(=O)(=O)c1c(C)noc1C)OCCCC[C@@H](C)O2	none
CC(C)NC(=O)Nc1ccc2c(c1)C(=O)N([C@@H](C)CO)C[C@H](C)[C@@H](CN(C)Cc1ccncc1)OCCCC[C@H](C)O2	none
CN(C)C(=O)c1ccc(-c2ccc3c(c2)[C@@H]2[C@@H](CCN2Cc2ccc4c(c2)OCO4)[C@H](CO)N3)cc1	none
COc1ccc(NC(=O)N(C)C[C@@H]2Oc3ccc(NC(=O)Cc4cn(C)c5ccccc45)cc3C(=O)N([C@@H](C)CO)C[C@H]2C)cc1	none
COc1ccc(NC(=O)N2C[C@@H](O)COC[C@@H]3O[C@H](CC(=O)NC4Cc5ccccc5C4)CC[C@H]32)cc1	none
O=C(N[C@H]1C=C[C@@H](CC(=O)N2CCc3ccccc3C2)O[C@H]1CO)C1CCC1	none
CN(C)C(=O)c1ccc(-c2ccc3c(c2)[C@H]2[C@H](CCN2Cc2ccc4c(c2)OCO4)[C@@H](CO)N3)cc1	none
COCC#Cc1ccc([C@H]2[C@@H](CO)N3C(=O)CN(C(=O)c4cccnc4)C[C@H]23)cc1	none
O=C(C[C@@H]1CC[C@H]2[C@@H](COC[C@@H](O)CN2S(=O)(=O)c2ccc(Cl)cc2)O1)NCCN1CCCCC1	none
COCCNC(=O)c1cc2c(c(-c3cccc(-c4cccc(F)c4)c3)n1)[C@@H](CCO)N([S@](=O)C(C)(C)C)C2	none
CCCNC(=O)N1[C@@H]2Cn3c(cccc3=O)[C@H]1[C@@H](C(=O)N1CCC(Cc3ccccc3)CC1)[C@@H]2CO	none
C[C@H](CO)N1C[C@H](C)[C@H](CN(C)S(=O)(=O)c2ccccc2)Oc2ccc(NS(=O)(=O)c3cn(C)cn3)cc2C1=O	none
CN1CCN(C(=O)c2cc3c(c(-c4cccc(Br)c4)n2)[C@H](CCO)N([S@@](=O)C(C)(C)C)C3)CC1	none
O=C(Cc1ccccc1)N[C@@H]1C=C[C@@H](CC(=O)N2CCOCC2)O[C@@H]1CO	none
COCC(=O)Nc1ccc2c(c1)OC[C@@H](C)N(Cc1ccccc1F)C[C@H](C)[C@H](OC)CN(C)C2=O	none
COc1ccc(S(=O)(=O)N(C)C[C@H]2Oc3ccc(NC(=O)NC4CCCCC4)cc3C(=O)N([C@@H](C)CO)C[C@@H]2C)cc1	none
Cc1noc(C)c1NC(=O)Nc1ccc2c(c1)CC(=O)N([C@H](C)CO)C[C@@H](C)[C@H](CN(C)Cc1ccc(-c3ccccc3)cc1)O2	none
COc1ccc(NC(=O)N(C)C[C@@H]2Oc3c(NC(=O)c4ccc(-c5nccs5)cc4)cccc3C(=O)N([C@@H](C)CO)C[C@H]2C)cc1	none
C[C@H](CO)N1C[C@H](C)[C@H](CN(C)S(=O)(=O)c2ccccc2F)OCc2ccccc2-c2ccccc2C1=O	none
CN1CCN(C(=O)c2cc3c(c(-c4cccc(C#CCC5CCCC5)c4)n2)[C@@H](CCO)N(S(=O)C(C)(C)C)C3)CC1 (stereo not given in full)	Vaccinia inh -65
COc1ccccc1-c1cn(CC[C@@H]2CC[C@@H](NC(=O)C3CC3)[C@@H](CO)O2)nn1	none
C[C@@H]1CN([C@@H](C)CO)C(=O)c2cc(-c3cccnc3)cnc2O[C@@H]1CN(C)C(=O)Nc1ccccc1	none
Cc1noc(C)c1NC(=O)Nc1ccc2c(c1)CC(=O)N([C@@H](C)CO)C[C@H](C)[C@@H](CN(C)S(=O)(=O)c1c(C)noc1C)O2	none
CO[C@H]1CN(C)C(=O)c2cc(NC(=O)c3ccccc3)ccc2OC[C@@H](C)N(C(C)=O)C[C@@H]1C	none
COc1ccccc1CN1CC[C@H]2[C@H](CO)Nc3ccc(-c4ccc(C(=O)N(C)C)cc4)cc3[C@H]21	Vaccinia inh -40
Cc1ccc(S(=O)(=O)N(C)C[C@H]2Oc3cc(C#Cc4ccncc4)ccc3S(=O)(=O)N([C@@H](C)CO)C[C@H]2C)cc1	Vaccinia inh -46
CCC(=O)Nc1ccc2c(c1)OC[C@H](C)N(Cc1ccccc1OC)C[C@H](C)[C@H](OC)CN(C)C2=O	none
C[C@H](CO)N1C[C@H](C)[C@H](CN(C)C)Oc2ccc(NC(=O)Nc3ccc4c(c3)OCO4)cc2CC1=O	none
O=C(c1ccccc1F)N1C[C@@H]2[C@H](c3ccccc31)[C@@H](CO)N2C(=O)c1ccccc1	none
CO[C@H]1CN(C)C(=O)c2ccc(NC(=O)c3ccc(F)cc3)cc2OC[C@H](C)N(C(=O)c2ccc(F)cc2)C[C@@H]1C	Vaccinia inh -87
